Source: PubChem (National Center for Advancing Translational Sciences (NCATS))
D3 ag = D3 dopamine receptor (human) agonism. D3R DiscoveRx beta-arrestin cells, luminescence, 90 min. P35462. 0.58% of 410,000 active. max activation, %; in the data active = max activation above about 30%
Target sequence (P35462 whole entry, looked up): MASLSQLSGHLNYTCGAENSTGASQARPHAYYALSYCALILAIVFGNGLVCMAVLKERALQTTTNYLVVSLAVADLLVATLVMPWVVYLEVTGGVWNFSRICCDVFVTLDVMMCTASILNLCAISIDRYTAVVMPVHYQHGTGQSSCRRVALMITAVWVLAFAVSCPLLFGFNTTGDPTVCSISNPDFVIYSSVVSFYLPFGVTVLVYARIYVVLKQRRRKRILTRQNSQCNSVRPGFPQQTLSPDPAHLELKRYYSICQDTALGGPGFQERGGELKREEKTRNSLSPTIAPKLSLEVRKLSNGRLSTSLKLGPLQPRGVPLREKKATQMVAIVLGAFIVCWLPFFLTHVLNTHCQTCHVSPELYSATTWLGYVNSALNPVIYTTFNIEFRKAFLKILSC
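Cells at 1500/well, incubated overnight, then treated with pinned compounds (dopamine as control) for 90 min at 37 degrees C. DiscoveRx reagent added for 30 - 60 minutes at room temperature; luminescence read.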
D3 antag = antagonists of human D3 dopamine receptor; max response, negative = inhibition, %; AID 652054; P35462; D3R cells, DiscoveRx beta-arrestin luminescence, antagonist mode; stronger effect = lower value; 2.5% of 360,000 active; in the data active = max response below about -50%; inconclusive = no clear call, values can overlap the other calls
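Cells expressing the human receptor were seeded at 1500 cells/well, incubated overnight at 37 degrees C in 5% CO2, then exposed to library compounds with dopamine controls for 90 minutes at 37 degrees C before luminescent detection.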
Nrf2 ARE act = activates Nrf2 signaling | AREc32 ARE-luciferase reporter (MCF7-derived line), luminescence, 24 h | Potency, µM (top dose mostly 46.1 µM), hits mostly activators | 0.31% of 410,000 active | AID 624171; also: nearly all actives have a fitted effect of over 65% in size
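For detection, Steady-Glo was added and plates sat 30 min at RT; before that, AREc32_Fluc cells grown overnight in OPTI-MEM/5% FBS had been treated with 23 nL compound for 24 hr at 37 deg C.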
Glioma ERSR ind = induces the endoplasmic reticulum stress response in human glioma cells; U87-MG GRP78 promoter luciferase reporter, 16 h; Potency, µM, usual class: activators; 0.02% of 420,000 active; AID 602332; also: series mostly up to about 76 µM; nearly all actives have a fitted effect of over 35% in size
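Stably transfected U87-MG glioma cells carrying a GRP78-based luciferase sensor; 16 h compound incubation. Luminescence end-point read 10 min after Bright-Glo addition at room temperature.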
Each line names hits and unclear results; the compound was inactive in the other large screens; ! = not confirmed by another sample. A selection: hits, their analogues and other compounds. The true share with any hit is near 3%. Unless noted, calls follow the shape of the dose curve; as a rule, active = well fitted curve in the direction sought with a large enough effect; inconclusive = small, poorly fitted or top-dose-only effect, or another doubt; inactive = no such curve, though single readings can be large; an effect the other way counts as inactive or inconclusive.

Cc1cc(NC(=O)CCNS(=O)(=O)c2cc(Br)cnc2N)ccc1Br	D3 antag -51
CCCCCCC[n+]1ccc(C)c2ccccc21	none (no result: D3 ag, D3 antag, Nrf2 ARE act)
Cc1nc2ccccc2c(=O)n1NCc1cc(Br)cs1	Nrf2 ARE act 7.9µM
O=C1c2ccccc2C(=O)N1CC#CCN1CCN(C(c2ccccc2)c2ccccc2)CC1	D3 antag -88.2
CC(C)(C)n1nnnc1C(CCc1ccccc1)N1CCN(C/C=C/c2ccccc2)CC1 (configuration not stated)	D3 antag -91
CCC1Nc2ncnc(N3CCCCC3)c2N(Cc2ccc(OC)cc2)C1=O (configuration not stated)	D3 antag -64!
O=C(/C=C/c1ccccc1)NC(=S)Nc1ccc(CN2CCOCC2)cc1	D3 antag -57, Nrf2 ARE act inconclusive
COc1ccccc1N1CCN(C(=O)COc2cc(C)ccc2C)CC1	D3 antag inconclusive
O=C(CN1CCN(S(=O)(=O)c2ccc(Br)cc2)CC1)N/N=C/c1ccc(Cl)c([N+](=O)[O-])c1	D3 antag -70.2, Nrf2 ARE act inconclusive
Cc1ccc(CN2CCN(Cc3ccccc3)C(CCO)C2)s1 (configuration not stated)	D3 antag -53
CCCCCCSc1cc(-c2nc3ccc(C)cn3c2NCc2ccccc2)ccc1OC	D3 ag 62!
COC(=O)[C@@H](NC(=O)Nc1cccc(Br)c1)C(C)C	none
COC(=O)c1cnn(-c2nc(OC)cc(OC)n2)c1C	none
Cc1cc(N2CCN(C)CC2)nc2ccc(NC(=S)NCCN3CCc4ccccc4C3)cc12	D3 antag -76
O=C(C[n+]1c2ccccc2cc2ccccc21)c1ccc(F)cc1	none (no result: D3 ag, D3 antag, Nrf2 ARE act)
Cc1ccc(C)c(CN2CCC3(CCC(CNC(=O)c4ccnn4C)O3)CC2)c1 (configuration not stated)	none (no result: D3 ag, D3 antag, Nrf2 ARE act)
O=C(NCC(c1ccco1)N1CCN(c2ccccc2)CC1)C(=O)NC1CCCC1 (configuration not stated)	none
CCc1nc(SCC(=O)c2c[nH]c3ccccc23)n[nH]1	none
Cc1nnc(NC(=O)c2nc(SC(C)C)ncc2Cl)s1	none (no result: D3 antag)
Cc1ccc(C)c(N2CCN(C(=O)c3ccc(CS(=O)(=O)c4ccccc4C)o3)CC2)c1	D3 ag 74.5
CC(C)(C)C(=O)Cn1ncc(Cl)c(Cl)c1=O	Nrf2 ARE act inconclusive
COc1cc(OC)c(C(=O)/C=C/c2ccc(OCc3ccccc3)c(OC)c2)c(OC)c1	Nrf2 ARE act inconclusive
CCOc1ccc(S(=O)(=O)NCc2nc3cccnc3n2Cc2ccccc2OC)cc1	none (no result: D3 antag)
OC(COc1ccc(Br)cc1)CN1CCOCC1 (configuration not stated)	none
Cc1nnc(NC(=O)c2ccc(S(=O)(=O)N3CC(C)OC(C)C3)cc2)o1 (configuration not stated)	none
CCN(CC)S(=O)(=O)c1ccc(C(=O)Nc2nnc(C(C)C)s2)cc1	D3 antag -69
COc1cc2c(cc1Cl)/C(=C\CCN(C)C)c1ccccc1S2	D3 antag -92.4, Nrf2 ARE act inconclusive
O=C(NC1CCN(Cc2ccccc2)CC1)C1COc2ccccc2O1 (configuration not stated)	D3 antag -78.2
Cc1ncc(CO)c(/C=N/NC(=S)Nc2ccc(F)cc2)c1O	none
c1ccc(CN2CCN(C(c3ccccc3)c3nnnn3Cc3ccccc3)CC2)cc1 (configuration not stated)	none
CN(Cc1ccon1)C(=O)c1cnn(-c2nccc(-c3ccc4c(c3)OCO4)n2)c1C1CC1	none (no result: D3 ag, D3 antag, Nrf2 ARE act)
O=C1/C(=C\c2ccc(O)cc2)SC(=S)N1Cc1ccccc1	D3 antag -82
CCOc1cc(CNc2ccc(N3CCOCC3)cc2)cc(Br)c1OCC	D3 ag 37
Cc1cc(C)c(S(=O)(=O)/N=C2\C=C(NS(=O)(=O)c3ccccc3)C(=O)c3ccccc32)c(C)c1	none
COc1ccc(-c2cc(-c3ccccc3)nc(N3CCCC3)n2)cc1OC	D3 ag 41
O=C(O)CCc1cccc2ccccc12	none (no result: D3 ag, D3 antag, Nrf2 ARE act)
Cc1ccc(NC(CC(=O)c2ccccc2)C(=O)O)cc1Cl (configuration not stated)	Nrf2 ARE act 18µM
CNCCC1Sc2ccccc2Oc2ccccc21 (configuration not stated)	none
COc1cccc(NC(=O)[C@H](NC(=O)[C@@H]2Cc3ccccc3CN2)c2ccccc2)c1	D3 antag -92
COC(=O)Nc1ncc(CN2CCc3ccccc3C2)s1	D3 antag -74
COc1ccc(S(=O)(=O)NCC(=O)Nc2ccc3c(c2)OCCO3)cc1OC	D3 antag -50
